{"source": "PubChem BioAssay (NCI)", "note": "Compounds without any hit were thinned out: in the full panel of roughly 83,000, 20% have a hit.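 For each line, cells grew in 96-well plates with the test compound present at a single concentration for 48 hours.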 The source made the active and inactive calls. How the source made its calls: active means growth percent below 10; inactive means the rest."}
{"tested_on": "MALME-3M melanoma", "assay": "NCI-60 one-dose screen, 48 h (100 = growth as untreated, 0 = no growth, -100 = all killed)", "settings": "10 µM"}
{"molecule": "O=C(/C=C/c1ccco1)c1nc2ccccc2n1Cc1ccc(Br)cc1", "growth": "44.2% (inactive)"}
{"molecule": "O=C(/C=C/c1ccco1)c1nc2ccccc2n1Cc1ccc(F)cc1", "growth": "59.9% (inactive)"}
{"molecule": "COc1cc2cc(C(=O)N3C[C@@H](CCl)c4c3cc(OC(=O)N3CCN(C)[C@@H]5CSSC[C@@H]53)c3ccccc43)[nH]c2c(OC)c1OC", "growth": "-70.3% (active)"}
{"molecule": "C#CC[Se]C(=O)c1ccc2n[se]nc2c1", "growth": "41.5% (inactive)"}
{"molecule": "O=C(/C=C/c1ccc(Cl)cc1Cl)c1nc2ccccc2n1Cc1ccc(F)cc1", "growth": "69.1% (inactive)"}
{"molecule": "O=C(/C=C/c1ccc(Cl)cc1)c1nc2ccccc2n1Cc1ccc(Br)cc1", "growth": "71.5% (inactive)"}
{"molecule": "CCOP(=O)(OCC)C(NC(C)=O)C(=O)SCCN", "note": "(centres undefined)", "growth": "105% (inactive)"}
{"molecule": "COc1cc2cc(C(=O)N3C[C@@H](CCl)c4c3cc(OC(=O)N3CCN(C)[C@@H]5CSSC[C@H]53)c3ccccc43)[nH]c2c(OC)c1OC", "growth": "-92% (active)"}
{"molecule": "COc1ccc2cc([C@H](C)C(=O)[Se]CCC#N)ccc2c1", "growth": "-44.7% (active)"}
{"molecule": "CC12OOC(C)(OO1)C2CCC(=O)OCCNc1ccnc2cc(Cl)ccc12", "note": "(centres undefined)", "growth": "-73% (active)"}
{"molecule": "CC(C)N=C([Se])NC(=O)c1cccs1", "growth": "102% (inactive)"}
{"molecule": "Cc1ccc2[nH]c(=S)n(-c3ccc(F)cc3)c(=O)c2c1", "growth": "96.4% (inactive)"}
{"molecule": "CCOC(=O)C1=C(Nc2ccccc2)C(=O)OC12C(=O)Nc1ccccc12", "note": "(centres undefined)", "growth": "102% (inactive)"}
{"molecule": "CC12CCC3(CCC(=O)NCCCNc4ccnc5cc(Cl)ccc45)[C@@](C)(OO[C@]3(C)O1)O2", "growth": "17.5% (inactive)"}
